Laboratory results reported in PubChem BioAssay (NCI).
About 83,000 compounds went through this panel and 20% of them were active in at least one assay; those are over-represented in the sample as a whole.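 Method: cells in 96-well plates; compound added at one concentration; 48 h incubation; percent growth measured; values under 10 scored active.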 Values without a mark were called inactive. Active and inactive are the calls of the source.

Key:
Experiment in all cases: NCI-60 one-dose screen, 48 h (100 = growth as untreated, 0 = no growth, -100 = all killed)
Settings in all cases: 10 µM unless noted
DU-145 prostate = test system: DU-145 prostate
K-562 leukemia = test system: K-562 leukemia
MALME-3M melanoma = test system: MALME-3M melanoma
MDA-MB-231 breast = test system: MDA-MB-231 breast
RXF 393 renal = test system: RXF 393 renal
SF-268 CNS = test system: SF-268 CNS
SF-295 CNS = test system: SF-295 CNS
SF-539 CNS = test system: SF-539 CNS
UACC-257 melanoma = test system: UACC-257 melanoma
M14 melanoma = test system: M14 melanoma

Row | Structure (SMILES) | growth (DU-145 prostate) | growth (K-562 leukemia) | growth (MALME-3M melanoma) | growth (MDA-MB-231 breast) | growth (RXF 393 renal) | growth (SF-268 CNS) | growth (SF-295 CNS) | growth (SF-539 CNS) | growth (UACC-257 melanoma) | growth (M14 melanoma)
1 | O=C(CCN1CCCC1)c1ccc([N+](=O)[O-])cc1 | 104% | 100% | 94.9% | 102% | 107% | 101% | 97.9% | 93.6% | 101% | 102%
2 | O=S(=O)(NCCCNc1nccc(-c2c(-c3cccc(O)c3)nc3occn23)n1)c1ccc(Cl)cc1 | 95.4% | 55.6% | 10.7% | 61.8% | 77.9% | 87.4% | 116% | 108% | 12.7% | 24.3%
3 | NC1[C@H](c2c[nH]c3ccccc23)c2c([nH]c3ccccc23)[C@H]1c1c[nH]c2ccccc12 (stereo not given in full) | 95.3% | 90.8% | 88.9% | 75.7% | 104% | 84.4% | 92.9% | 100% | 111% | 92.3%
4 | CCN(CC)c1ccc(/C=N/NC(=O)CSc2nc3ccccc3c(=O)n2Cc2ccc(S(N)(=O)=O)cc2)c(O)c1 | 37.8% | 6.12% (active) | 31.3% | 25.3% | 42.6% | 18.6% | 20.3% | 27.9% | 13% | 4.26% (active)
5 | COc1cc2nc(-c3ccc(C(F)(F)F)cc3)cc(OCCCN3CCCC3)c2cc1OC | 41.7% | 24.6% | 51.2% | 25.7% | 44.4% | 45.5% | -28.3% (active) | 45.8% | 22.7% | -38.4% (active)
6 | O=S(=O)(NCCNc1nccc(-c2c(-c3cccc(O)c3)nc3occn23)n1)c1cccc(F)c1 | 104% | 70.8% | 4.35% (active) | 69.4% | 91.6% | 93.1% | 106% | 111% | 39.7% | 35.9%
7 | CCCCCN1C=C/C(=C\C(=O)N(C)c2ccc(Oc3ccccc3)cc2)c2ccccc21 | 103% | 48.8% | 83.7% | 76.9% | 85.8% | 87.8% | 81.1% | 92.8% | 74.2% | 94.1%
8 | O=C(C[n+]1cccc2ccccc21)c1ccc(O)c(O)c1 | 84.8% | 28.5% | 53.9% | 59.1% | 49.6% | 84.7% | 105% | 91.2% | 78.1% | -83.4% (active)
9 | CCOC(=O)Nc1ccc(-c2ccc3c(c2)NC(=O)/C3=C\c2ccc[nH]2)cc1 | 110% | 92.3% | 110% | 69.3% | 112% | 100% | 101% | 94% | 113% | 103%
10 | C=C1C(=O)O[C@H]2[C@H]1CC/C(CNC(=O)/C=C/c1cccc(OC)c1)=C\CC[C@@]1(C)O[C@@H]21 | 13.2% | 3.75% (active) | -45% (active) | 7.34% (active) | -80.5% (active) | 48.4% | 71.8% | -70.5% (active) | -6.14% (active) | -36.8% (active)
11 | O=C(/C=C(O)/C=C/c1ccc(SC(F)(F)F)cc1)/C=C/c1ccc(SC(F)(F)F)cc1 | 97.2% | 77.6% | 98.6% | 99.8% | 104% | 86.3% | 97.5% | 106% | 104% | 79.9%
12 | C=C1C(=O)O[C@H]2[C@H]1CC/C(C(=O)NCCCCCNC(=O)/C1=C/CC[C@@]3(C)O[C@H]3[C@H]3OC(=O)C(=C)[C@@H]3CC1)=C\CC[C@@]1(C)O[C@@H]21 | 104% | 114% | 96.2% | 106% | 110% | 96.1% | 105% | 105% | 97.7% | 92.3%
13 | O=C(Cc1ccccc1)NNc1nc(Cl)nc(N2CCN(C(c3ccccc3)c3ccccc3)CC2)n1 | 110% | 9.78% (active) | 99.6% | 84.4% | 85.8% | 100% | 98.6% | 102% | 90.6% | 81.6%
14 | Brc1ccc(Nc2csc(-c3ccccn3)n2)cc1 | 94.6% | 84.5% | 99.4% | 81.9% | 106% | 90.9% | 88.8% | 95% | 111% | 93.3%
15 | CCCCOc1ccc(/C(C)=N/Nc2cc(C)nc3ccc(Br)cc23)cc1 | 96.3% | 15.7% | 145% | 81.3% | 94.3% | 96.3% | 76.2% | 98.7% | 114% | 104%
16 | Cc1nc(N)nc(N[C@@H](C)c2nc3cccc(NCc4ccc(C(=O)NO)cc4)c3c(=O)n2-c2ccccc2)n1 | 86.9% | 47.8% | 37.7% | 81% | 65% | 87.1% | 104% | 75.9% | 58.3% | 73.7%
17 | Cc1ccc(S(=O)(=O)Nn2c3c(cc(-c4nc5ccccc5s4)c2=O)CCCCCC3)cc1 | 105% | 98.4% | 88.3% | 93.2% | 101% | 96% | 97.2% | 100% | 97.3% | 99%
18 | Cc1ccc(NC(=O)c2cc(-c3nc4ccccc4s3)c(=O)n(NS(=O)(=O)c3ccc(Cl)cc3)c2N)cc1 | 107% | 100% | 112% | 96.1% | 112% | 94.2% | 101% | 97.2% | 104% | 99.4%
19 | O=C(CCN1CCCC1)Nc1ccc2c(NCCCc3ccccc3)c3ccccc3nc2c1 | -52.6% (active) | -7.07% (active) | -90.7% (active) | -24.3% (active) | 5.65% (active) | 21% | 46.9% | 13.7% | 14.7% | -61.5% (active)
20 | CC(C)(C)c1cc(/C=N/NC(=O)c2ccccc2NC(=O)c2cccs2)c(O)c(C(C)(C)C)c1 | 32.5% | 13.1% | 49.6% | 44.3% | 64.6% | 24.6% | 40% | 51.7% | 38.6% | 27.6%
21 | COc1cc(F)c(/C=C/c2cc(/C=C/c3cc(OC)c(OC)cc3F)on2)cc1OC | 88.2% | 63.3% | 69.3% | 83% | 92.8% | 86.7% | 97.7% | 98% | 86.3% | 80.9%
22 | COc1ccc(C/C(C)=C(/c2ccc(OCCCN(C)C)cc2)c2ccc(OC(C)=O)cc2)cc1 | 89.2% | 3.38% (active) | 79% | 66.8% | 65.6% | 71% | 27.1% | 72.6% | 73.6% | 50.6%
23 | O=C1Nc2cc(-c3cccc(O)c3)ccc2/C1=C/c1ccc[nH]1 | 33.8% | 5.66% (active) | 16.1% | -15.8% (active) | -39.8% (active) | 15.4% | 19.3% | -48.7% (active) | 46% | 16.9%
24 | O=C1c2ccc3c4c(ccc(c24)C(=O)N1CCCNCc1ccccc1Cl)C(=O)N(CCCNCc1ccccc1Cl)C3=O | -86.5% (active) | -38.2% (active) | -72.9% (active) | 16.7% | -94.2% (active) | -30.2% (active) | -52.2% (active) | -67.6% (active) | -90.6% (active) | -56.5% (active)
25 | O=S(=O)(NCCCNc1nccc(-c2c(-c3cccc(F)c3)nc3sccn23)n1)c1cccc2ccccc12 | 49.9% | 15.2% | 78.7% | 4.05% (active) | 62.9% | 44.5% | 34.6% | 72.8% | 72.9% | 42.7%
26 | CCOC(=O)C1=C(C)NC(SCc2cc(=O)oc3ccc(F)cc23)=N[C@@H]1c1cccc2ccccc12 | 98.5% | 79.7% | 112% | 77.7% | 117% | 94.3% | 97.9% | 114% | 109% | 102%
